Laboratory results from PubChem BioAssay (NCI).
Compounds without any hit were thinned out: in the full panel of roughly 79,000, 15% have a hit. Calls of active or inactive are those of the source. Cut-off read from the data, not from the text of the source: active = growth inhibition above about 70%; inactive = the rest.

Assay: NCI Yeast Anticancer Drug Screen. Data for the CLN2oe strain (AID 163);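 note: 0% = growth of vehicle-only control cultures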
Conditions: S. cerevisiae CLN2oe strain, at 1.2 µM, active compounds read high
In short: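 Yeast cells carrying a defined cell-cycle control alteration were exposed to test compounds. Growth inhibition was scored against vehicle-treated control cultures.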

| SMILES | growth inhibition |
| --- | --- |
| Cc1sc2ccc3ccccc3c2[n+]1C | -16% (inactive) |
| COc1c(O)c(C=O)c(Br)c(C=O)c1O | 2% (inactive) |
| Cc1ccc(Cl)cc1NC(=O)OCCN(C)C(=O)Nc1cc(Cl)ccc1C | -48% (inactive) |
| Cc1nc2ccccc2nc1NNc1ccccc1 | -7% (inactive) |

Same assay, conditions: S. cerevisiae CLN2oe strain, at 3.7 µM, active compounds read high

| SMILES | growth inhibition |
| --- | --- |
| CN(C)c1ccc(C2CC(C)(O)Oc3cc4c(cc32)OCO4)cc1 (configuration not stated) | -16% (inactive) |
| O=P(NC1CCCCC1)(OCc1ccccc1)OCc1ccccc1 | 2% (inactive) |
| COc1oc(C(=O)NC2CCCCC2)c(-c2ccc(Cl)cc2)c1S(=O)(=O)c1ccccc1 | 0% (inactive) |
| C[Si](C)(C)/C=C/CCNC(C#N)c1ccccc1 (configuration not stated) | 10% (inactive) |
| CCOc1ccc(NC(=O)C2=C(C)NC(C)=C(C(=O)Nc3ccc(OCC)cc3)C2c2cccc([N+](=O)[O-])c2)cc1 | -2% (inactive) |
| CN(C)CCOC1(Cc2ccc(F)cc2)CCC(C(C)(C)C)CC1 (configuration not stated) | -5% (inactive) |
| CC1(C)CC(=O)C(/C=N/c2nc(-c3ccccc3)cs2)=C(O)C1 | -5% (inactive) |
| CC(=O)Nc1ccc2c(c1)Cc1cc(N=C3C=CC(=O)O3)ccc1-2 | 16% (inactive) |
| O=C1C=C(Cl)C(=O)C(c2ccc(Cl)cc2)=C1 | 32% (inactive) |
| CCCCCCCCCCCC(O)S(=O)(=O)O (configuration not stated) | -1% (inactive) |
| CC(C)OC(=O)c1ccc(CCc2cc(O)c(Br)cc2O)cc1 | 19% (inactive) |
| CCc1cc(O)c(Cl)c(C)c1Cl | -21% (inactive) |
| C(=Nc1ccc(-c2cc(-c3ccccc3)nc3ccc4ccccc4c23)cc1)c1ccccc1 | 24% (inactive) |
